Source: PubChem BioAssay (NCATS)
Records with an inconclusive call do not appear. The source made the active and inactive calls. The call rests on the fitted dose curve; in most records, active means well fitted cell-killing curve with a large enough effect; inconclusive means small, poorly fitted or top-dose-only effect, or effect the other way; inactive means flat fitted curve, though single readings scatter.

Legend:
Assay in all cases: Primary qHTS to identify gynecologic anti-cancer compounds using libraries of approved drugs and bioactive compounds (AID 1345084); further: nearly all actives have a fitted effect of over 55% in size
Details in all cases: Gynecologic cancer cell panel viability, ATPlite luminescence, 48 h; series mostly up to 57.5 µM
[1] = test system: OV90
In short: (§1)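 ATP-based viability (ATPlite), 1,000 cells/well, 16 h pre-incubation, 48 h compound at 37 C, 5% CO2, 15 min RT before read.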

[2] = test system: PA-1
In short: as §1

[3] = test system: SKOV3
In short: as §1

[4] = test system: Tov-21-G
In short: as §1

[5] = test system: Tov112D
In short: as §1
On the % scale 0 is the no-effect control and ±100 the full control effect.

CC1(C)CC[C@]2(C(=O)O)[C@H](O)C[C@]3(C)C(=CCC4[C@@]5(C)CC[C@H](O[C@@H]6OC[C@@H](O)[C@H](O)[C@H]6O)[C@@](C)(C(=O)O)C5CC[C@]43C)[C@@H]2C1 (stereo not given in full)
inactive: Potency [1] | Potency [2] | Potency [3] | Potency [4] | Potency [5]

C[C@H]1CC[C@@]2(OC1)O[C@H]1CC3C4CC[C@H]5C[C@@H](O)CC[C@]5(C)C4CC(=O)[C@]3(C)[C@H]1[C@@H]2C (stereo not given in full)
inactive: Potency [1] | Potency [2] | Potency [3] | Potency [4] | Potency [5]

C=C1C(=O)OC2CC(COC(=O)C(C)C)=C(C(C)CCCOC(C)=O)[C@@H](OC(C)=O)C12 (stereo not given in full)
inactive: Potency [1] | Potency [2] | Potency [3] | Potency [4] | Potency [5]

CN[C@H](CNC(=O)N1CCC[C@@H]([C@@H](OCCNC(=O)OC)c2cccc(Cl)c2)C1)C[C@H]1CCCOC1
inactive: Potency [1] | Potency [2] | Potency [3] | Potency [4] | Potency [5]

NC[C@H]1CCC[C@@H](CNC(=O)[C@@H](Cc2c[nH]c3ccccc23)NC(=O)N2CCC3(C=Cc4ccccc43)CC2)C1
inactive: Potency [1] | Potency [2] | Potency [3] | Potency [4] | Potency [5]

CC(=O)OC(C)C(C)(O)C(=O)O[C@@H]1CC[C@]2(C)CC(=O)C(=C(C)C)C[C@H]2[C@]1(C)OC(C)=O (stereo not given in full)
inactive: Potency [1] | Potency [2] | Potency [3] | Potency [4] | Potency [5]

C[C@@H]1C[C@@H](O)[C@@]2(CO)C(CO)=CCC[C@@H]2[C@@]12C[C@@H](c1ccoc1)OC2=O
inactive: Potency [1] | Potency [2] | Potency [3] | Potency [4] | Potency [5]

O=C(NC1CCN(CC(F)(F)F)CC1)c1ccc(-c2cccc(F)c2)nc1
inactive: Potency [1] | Potency [2] | Potency [3] | Potency [4] | Potency [5]

COC(=O)C(CC1(OC(=O)C(C)C)c2ccccc2N2C(=O)C(C)(C)N(O)C21)n1cnc2ccccc2c1=O (stereo not given)
inactive: Potency [1] | Potency [2] | Potency [3] | Potency [4] | Potency [5]

C=C[C@H]1[C@H](O[C@@H]2O[C@H](CO)[C@@H](O)[C@H](O)[C@H]2O)OC=C(C(=O)OC)[C@H]1CC=O
inactive: Potency [1] | Potency [2] | Potency [3] | Potency [4] | Potency [5]

CC(C)c1c(NC(=O)Nc2ccc(Cl)cc2)c(=O)n(-c2ccccc2)n1C
inactive: Potency [1] | Potency [2] | Potency [3] | Potency [4] | Potency [5]

CC1(C)Oc2ncnc(N)c2N=C1c1ccc(C2CCC(CC(=O)O)CC2)cc1 (stereo not given)
inactive: Potency [1] | Potency [2] | Potency [3] | Potency [4] | Potency [5]

C/C(=C\CC/C(C)=C/CC[C@]1(C)CCc2cc(O)cc(C)c2O1)CC/C=C(\C)C(=O)O
inactive: Potency [1] | Potency [2] | Potency [3] | Potency [4] | Potency [5]

C=C(C)[C@@]1(O)C[C@@]2(C)C(=CC1=O)CC[C@@H](O)[C@@H]2C
inactive: Potency [1] | Potency [2] | Potency [3] | Potency [4] | Potency [5]

O=C(O)CCc1c(C(=O)O)[nH]c2cc(Cl)cc(Cl)c12
inactive: Potency [1] | Potency [2] | Potency [3] | Potency [4] | Potency [5]

CC1OC(OC2C(OC3C(O[C@H]4CC[C@@]5(C)C(CC[C@]6(C)C5C(=O)CC5=C7CC(C)(C)CC(O)[C@]7(C)CC[C@]56C)C4(C)C)OC(C(=O)O)C(O)C3O)OCC(O)C2O)C(O)C(O)C1O (stereo not given in full)
inactive: activity change, negative = cytotoxicity [1] -4.22% [at 11.6 µM] | activity change, negative = cytotoxicity [2] 14.2% [at 11.6 µM] | activity change, negative = cytotoxicity [3] 29.3% [at 11.6 µM] | activity change, negative = cytotoxicity [4] 4.68% [at 11.6 µM] | activity change, negative = cytotoxicity [5] 3.63% [at 11.6 µM]

C=C[C@H]1[C@H](O[C@@H]2O[C@H](CO)[C@@H](O)[C@H](O)[C@H]2O)OC=C(C(=O)OC)[C@H]1CCO
inactive: Potency [1] | Potency [2] | Potency [3] | Potency [4] | Potency [5]

C[C@]12CCC[C@](C)(C(=O)O)C1CCC13CC(CO)C(CCC12)C3 (stereo not given in full)
inactive: Potency [1] | Potency [2] | Potency [3] | Potency [4] | Potency [5]

OC[C@H]1O[C@@H](OCc2ccccc2)[C@H](O)[C@@H](O)[C@@H]1O
inactive: Potency [1] | Potency [2] | Potency [3] | Potency [4] | Potency [5]

CC1(C)COC(=O)[C@@H]1O[C@@H]1O[C@H](CO)[C@@H](O)[C@H](O)[C@H]1O
inactive: Potency [1] | Potency [2] | Potency [3] | Potency [4] | Potency [5]

CCOc1nc2c(N)ncnc2n1CC
inactive: Potency [1] | Potency [2] | Potency [3] | Potency [4] | Potency [5]

CC(C)c1ccc2c(c1)C(O)CC1C(C)(C(=O)O)CCCC21C (stereo not given)
inactive: Potency [1] | Potency [2] | Potency [3] | Potency [4] | Potency [5]

COC(=O)C1=COC(OC2OC(CO)C(O)C(O)C2O)C2C(COC(=O)/C=C/c3ccc(O)c(O)c3)C(O)C(O)C12 (stereo not given)
inactive: Potency [1] | Potency [2] | Potency [3] | Potency [4] | Potency [5]
